Results as given in PubChem BioAssay (NCATS).
Results filed as inconclusive are left out. Activity calls are given as the source filed them. The call rests on the fitted dose curve; in most records, active means well fitted curve in the direction sought with a large enough effect; inconclusive means small, poorly fitted or top-dose-only effect, or another doubt; inactive means no such curve, though single readings can be large; an effect the other way counts as inactive or inconclusive.

Assays:
[1] = qHTS of pediatric cancer cell lines to identify multiple opportunities for drug repurposing: Primary screen for A673 cells (AID 1347092); further: nearly all actives have a fitted effect of over 45% in size; further: potency means the concentration at half of the fitted maximal effect
How it was run: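 Luminescence from CellTiter-Glo, taken after 15 min at room temperature, served as the proxy for metabolically active cells following 48 h treatment. Both potency and efficacy were taken from curves fitted to the titration data.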

[2] = qHTS of pediatric cancer cell lines to identify multiple opportunities for drug repurposing: Primary screen for BT-37 cells (AID 1347094); further: potency means the concentration at half of the fitted maximal effect
How it was run: (§1)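 Viability was measured as metabolically active cells after 48 hours of treatment, read by CellTiter-Glo luminescence. Compounds were tested at multiple final concentrations, giving concentration-response curves.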

[3] = qHTS of pediatric cancer cell lines to identify multiple opportunities for drug repurposing: Primary screen for U-2 OS cells (AID 1347096); further: nearly all actives have a fitted effect of over 50% in size
How it was run: (§2)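 Cells (500-1,000/well) in growth media were settled 5 h at 37 degrees C, then given compounds for 48 h. Viability was read as CellTiter-Glo luminescence. Primary runs used MIPE at 11 points (0.78 nM-46 µM) and NPC at 8 points (0.59 nM-46 µM); follow-ups used 11 points.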

[4] = qHTS of pediatric cancer cell lines to identify multiple opportunities for drug repurposing: Primary screen for Saos-2 cells (AID 1347097); further: nearly all actives have a fitted effect of over 40% in size; further: potency means the concentration at half of the fitted maximal effect
How it was run: as §1

[5] = qHTS of pediatric cancer cell lines to identify multiple opportunities for drug repurposing: Primary screen for SK-N-SH cells (AID 1347098); further: nearly all actives have a fitted effect of over 65% in size; further: potency means the concentration at half of the fitted maximal effect
How it was run: (§3)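 Cells (500-1,000/well) rested 5 h, then received compounds for 48 h; metabolically active cells were measured by CellTiter-Glo luminescence. Final concentrations spanned up to 46 µM (MIPE, 11-point) or 0.59 nM-46 µM (NPC, 8-point) in primary screens, 11-point in follow-ups.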

[6] = qHTS of pediatric cancer cell lines to identify multiple opportunities for drug repurposing: Primary screen for NB1643 cells (AID 1347099); further: nearly all actives have a fitted effect of over 50% in size
How it was run: as §1

[7] = qHTS of pediatric cancer cell lines to identify multiple opportunities for drug repurposing: Primary screen for LAN-5 cells (AID 1347100); further: potency means the concentration at half of the fitted maximal effect
How it was run: as §2

[8] = qHTS of pediatric cancer cell lines to identify multiple opportunities for drug repurposing: Primary screen for Rh18 cells (AID 1347102); further: nearly all actives have a fitted effect of over 65% in size; further: potency means the concentration at half of the fitted maximal effect
How it was run: as §2

[9] = qHTS of pediatric cancer cell lines to identify multiple opportunities for drug repurposing: Primary screen for RD cells (AID 1347104); further: nearly all actives have a fitted effect of over 55% in size; further: potency means the concentration at half of the fitted maximal effect
How it was run: as §1

[10] = qHTS of pediatric cancer cell lines to identify multiple opportunities for drug repurposing: Primary screen for MG 63 (6-TG R) cells (AID 1347105); further: nearly all actives have a fitted effect of over 50% in size
How it was run: as §1

[11] = qHTS of pediatric cancer cell lines to identify multiple opportunities for drug repurposing: Primary screen for NB-EBc1 cells (AID 1347095); further: potency means the concentration at half of the fitted maximal effect
How it was run: as §1

[12] = qHTS of pediatric cancer cell lines to identify multiple opportunities for drug repurposing: Primary screen for control Hh wild type fibroblast cells (AID 1347106);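 further: series mostly up to about 46 µM; a drop in luminescence marks cytotoxicity and a rise apparent proliferation; nearly all actives have a fitted effect of over 55% in size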
How it was run: as §2

[13] = qHTS of pediatric cancer cell lines to identify multiple opportunities for drug repurposing: Primary screen for Rh30 cells (AID 1347107); further: series mostly up to about 46 µM; nearly all actives have a fitted effect of over 75% in size
How it was run: as §2

[14] = qHTS of pediatric cancer cell lines to identify multiple opportunities for drug repurposing: Primary screen for SK-N-MC cells (AID 1347093); further: potency means the concentration at half of the fitted maximal effect
How it was run: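 Metabolically active cells were quantified by ATP-dependent luminescence (CellTiter-Glo, 15 min at room temperature) following 48 h treatment. Cells had been plated at 500-1,000 per well and settled for 5 h beforehand.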

[15] = qHTS of pediatric cancer cell lines to identify multiple opportunities for drug repurposing: Primary screen for Rh41 cells (AID 1347108); further: nearly all actives have a fitted effect of over 70% in size; further: potency means the concentration at half of the fitted maximal effect
How it was run: as §1

[16] = qHTS of pediatric cancer cell lines to identify multiple opportunities for drug repurposing: Primary screen for BT-12 cells (AID 1347101); further: nearly all actives have a fitted effect of over 25% in size; further: potency means the concentration at half of the fitted maximal effect
How it was run: as §3

[17] = qHTS of pediatric cancer cell lines to identify multiple opportunities for drug repurposing: Primary screen for OHS-50 cells (AID 1347103); further: nearly all actives have a fitted effect of over 40% in size; further: potency means the concentration at half of the fitted maximal effect
How it was run: as §3

[18] = qHTS of pediatric cancer cell lines to identify multiple opportunities for drug repurposing: Confirmatory screen for NB1643 cells (AID 1347109); further: nearly all actives have a fitted effect of over 45% in size
How it was run: as §2

[19] = qHTS of pediatric cancer cell lines to identify multiple opportunities for drug repurposing: Confirmatory screen for A673 cells (AID 1347110);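 further: potency means the concentration at half of the fitted maximal effect; cells exposed to compound for 48 h before the viability read; nearly all actives have a fitted effect of over 65% in size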
How it was run: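 qHTS titration format: primary MIPE 0.78 nM-46 µM (11 pts), NPC 0.59 nM-46 µM; confirmation 11 pts. 48 h, CTG luminescence.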

Measured: Potency

O=c1[nH]c(=O)n([C@H]2C[C@H](O)[C@@H](CO)O2)cc1C(F)(F)F
active: [1] 1.68 µM | [2] 0.55 µM | [7] 1.33 µM
inactive: [3] | [4] | [5] | [6] | [8] | [9] | [10]

COc1cc2c(cc1OC)C(C(C(=O)N(CCc1ccc(OC)c(OC)c1OC)CCc1ccc(OC)c(OC)c1OC)c1ccccc1)=NCC2 (configuration not stated)
inactive: [1] | [11] | [4] | [5] | [6] | [7] | [8] | [9] | [12] | [13]

C/C=C(/C(=C/C)c1ccc(O)cc1)c1ccc(O)cc1
active: [14] 8.41 µM | [11] 18.8 µM | [4] 21.1 µM
inactive: [2] | [3] | [7] | [8] | [13] | [15]

Cc1cc(N)c2cc(NC(=O)Nc3ccc4nc(C)cc(N)c4c3)ccc2n1
not listed: [1] | [5] | [6] | [9] | [18] | [19]
inactive: all other assays above

O=C1OCCN1/N=C/c1ccc([N+](=O)[O-])o1
not listed: [1] | [5] | [12] | [18] | [19]
inactive: all other assays above

Clc1ccc2c(c1)CCc1cccnc1C2=C1CCNCC1
active: [17] 15.5 µM
inactive: [14] | [2] | [11] | [3] | [6] | [10] | [12] | [13] | [15]

Cc1c(N(C)CS(=O)(=O)O)c(=O)n(-c2ccccc2)n1C
not listed: [1] | [16] | [17] | [18] | [19]
inactive: all other assays above

O=C1[C@H]2CCCC[C@H]2C(=O)N1CCCCN1CCN(c2nsc3ccccc23)CC1
not listed: [1] | [4] | [7] | [15] | [16] | [17] | [18] | [19]
inactive: all other assays above

CN1CCCC(CC2c3ccccc3Sc3ccccc32)C1 (configuration not stated)
active: [14] 23.7 µM | [7] 23.7 µM | [16] 19.5 µM | [17] 24.6 µM
inactive: [11] | [3] | [6] | [12] | [13] | [15]

CCCCCCCCCCOCC(O)CN (configuration not stated)
active: [1] 21.1 µM | [8] 23.7 µM | [17] 30.9 µM
inactive: [3] | [6] | [13]

CC(=O)OCC(=O)[C@@]12OC(C)(C)O[C@@H]1C[C@H]1[C@@H]3C[C@H](F)C4=CC(=O)C=C[C@]4(C)[C@@]3(F)[C@@H](O)C[C@@]12C
not listed: [2] | [4] | [14] | [17] | [19]
inactive: all other assays above

CCOC(=O)[C@H](CCc1ccccc1)N[C@@H](C)C(=O)N1Cc2ccccc2C[C@H]1C(=O)O
not listed: [4] | [5] | [12] | [14] | [15] | [16] | [18] | [19]
inactive: all other assays above

CC(Cc1cccc(C(F)(F)F)c1)NCCOC(=O)c1ccccc1 (configuration not stated)
not listed: [2] | [4] | [11] | [14] | [17] | [18] | [19]
inactive: all other assays above

CCCCCCCCCCCCCCCCOP(=O)([O-])OCC[N+](C)(C)C
active: [14] 6.68 µM | [5] 13.7 µM
inactive: [2] | [3] | [4] | [8] | [12] | [13]

O=C(OCC(O)CO)c1ccccc1Nc1ccnc2cc(Cl)ccc12 (configuration not stated)
active: [4] 23.7 µM
not listed: [2] | [14] | [15] | [17] | [18] | [19]
inactive: all other assays above

COC(=O)C1=C(C)NC(C)=C(C(=O)O[C@@H]2CCCN(Cc3ccccc3)C2)[C@@H]1c1cccc([N+](=O)[O-])c1
active: [5] 30.7 µM | [17] 19.5 µM
inactive: [1] | [6] | [9] | [12] | [13]

NC(=NCCCCCCN=C(N)/N=C(\N)Nc1ccc(Cl)cc1)/N=C(\N)Nc1ccc(Cl)cc1
active: [1] 21.1 µM | [4] 26.6 µM | [5] 7.7 µM | [16] 9.78 µM | [9] 26.6 µM
inactive: [12] | [13]

CCOc1ccc2nc3cc(N)ccc3c(N)c2c1
inactive: [11] | [6] | [17] | [10] | [12] | [13]
active: [1] 26.6 µM | [2] 15.5 µM | [5] 15.4 µM | [16] 11 µM | [9] 23.7 µM | [15] 18.8 µM | [19] 18.5 µM
